What all share (experiment): DAPPL (digital affinity profiling via proximity ligation, sequencing); 10 mM Tris-HCl pH 7.5, 50 mM NaCl, 1 mM DTT, 4% glycerol, room temperature, 30 min; GST-TFs on glutathione beads, 16-mer random dsDNA library, 0.1% formaldehyde crosslink after washing; high values mean tight binding
Common to all, as to details: protein: recombinant; tags: N-terminal GST; dsDNA, one strand shown

The target of one test is T1, ELK1 (Homo sapiens, UniProt P19419 1-428).
T1 sequence: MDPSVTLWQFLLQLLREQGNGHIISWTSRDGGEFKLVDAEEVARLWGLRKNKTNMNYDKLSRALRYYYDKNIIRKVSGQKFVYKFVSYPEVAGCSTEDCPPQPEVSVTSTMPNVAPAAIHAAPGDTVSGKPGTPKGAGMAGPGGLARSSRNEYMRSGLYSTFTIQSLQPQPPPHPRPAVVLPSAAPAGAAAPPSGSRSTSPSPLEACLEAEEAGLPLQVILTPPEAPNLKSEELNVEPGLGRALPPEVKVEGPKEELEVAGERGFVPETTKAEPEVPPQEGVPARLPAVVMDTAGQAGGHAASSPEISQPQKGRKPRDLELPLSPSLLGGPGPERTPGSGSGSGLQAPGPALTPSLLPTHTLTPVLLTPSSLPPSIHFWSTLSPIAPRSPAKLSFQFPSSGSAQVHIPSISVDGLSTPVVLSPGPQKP
The method, boiled down: (§1)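 Beads coated with glutathione captured GST-fused human transcription factors that had been expressed in yeast, and the factors were then given DNA barcodes and pooled with a tag-only sample. The pools were incubated with 200 nmole of a random double-stranded 16-mer DNA library in Tris/NaCl/DTT/glycerol buffer for 30 min at room temperature, washed, crosslinked with 0.1% formaldehyde and proximity-ligated with BsaI/T4 ligase at 37 °C for 1 h. PCR amplification and Illumina NextSeq500 sequencing came last. Binding signal is each hexamer's read frequency for a factor divided by its frequency for the tag-only sample.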

A further test has as its target T2, GABPA (Homo sapiens, UniProt Q06546 1-454).
T2 sequence: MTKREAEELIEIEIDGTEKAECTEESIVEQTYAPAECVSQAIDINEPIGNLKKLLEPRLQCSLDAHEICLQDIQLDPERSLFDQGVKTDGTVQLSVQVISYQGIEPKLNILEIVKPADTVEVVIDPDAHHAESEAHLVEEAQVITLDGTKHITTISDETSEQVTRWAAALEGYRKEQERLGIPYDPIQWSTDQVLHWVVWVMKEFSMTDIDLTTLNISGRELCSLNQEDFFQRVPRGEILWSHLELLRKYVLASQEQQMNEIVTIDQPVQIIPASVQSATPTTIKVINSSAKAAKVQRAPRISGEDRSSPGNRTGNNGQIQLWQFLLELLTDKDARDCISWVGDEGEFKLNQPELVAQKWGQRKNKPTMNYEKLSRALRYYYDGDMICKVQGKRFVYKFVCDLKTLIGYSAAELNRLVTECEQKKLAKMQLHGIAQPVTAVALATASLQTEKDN
A digest of the protocol:
as §1

The next test deals with T3, ERG (Homo sapiens, UniProt P11308 1-479).
T3 sequence: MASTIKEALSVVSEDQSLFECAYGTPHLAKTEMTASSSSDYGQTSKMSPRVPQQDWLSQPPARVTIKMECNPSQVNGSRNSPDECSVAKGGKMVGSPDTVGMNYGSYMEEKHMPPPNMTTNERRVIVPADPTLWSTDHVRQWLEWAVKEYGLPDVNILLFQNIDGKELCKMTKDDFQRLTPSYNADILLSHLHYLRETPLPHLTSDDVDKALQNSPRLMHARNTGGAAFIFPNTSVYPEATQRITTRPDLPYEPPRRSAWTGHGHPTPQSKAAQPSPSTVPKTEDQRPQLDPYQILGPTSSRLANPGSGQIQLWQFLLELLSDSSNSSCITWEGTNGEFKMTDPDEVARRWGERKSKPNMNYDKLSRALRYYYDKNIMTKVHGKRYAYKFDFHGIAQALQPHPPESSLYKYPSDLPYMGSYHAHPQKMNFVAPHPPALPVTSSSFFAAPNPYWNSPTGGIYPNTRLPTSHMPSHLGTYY
The method, boiled down: as §1

A further test concerns the target ELF1 (Homo sapiens, UniProt P32519 1-619). The method, boiled down:
as §1

The target of another test is T4, EHF (Homo sapiens, UniProt Q9NZC4 1-300).
T4 sequence: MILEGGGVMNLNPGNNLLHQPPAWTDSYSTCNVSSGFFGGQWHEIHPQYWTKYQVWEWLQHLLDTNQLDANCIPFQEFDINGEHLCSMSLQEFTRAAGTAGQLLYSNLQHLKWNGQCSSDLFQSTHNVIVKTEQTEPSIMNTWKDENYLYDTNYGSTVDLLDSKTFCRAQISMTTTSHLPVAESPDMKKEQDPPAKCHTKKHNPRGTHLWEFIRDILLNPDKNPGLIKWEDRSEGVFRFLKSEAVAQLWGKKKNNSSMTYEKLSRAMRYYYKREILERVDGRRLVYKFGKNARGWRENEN
A digest of the protocol:
as §1

The target of a further test is SPI1 (Homo sapiens, UniProt P17947 1-270). A digest of the protocol: as §1
The target in another test is SPIB (Homo sapiens, UniProt Q01892 1-262). The method, boiled down: as §1
A further test deals with T5, FEV (Homo sapiens, UniProt Q99581 1-238).
T5 sequence: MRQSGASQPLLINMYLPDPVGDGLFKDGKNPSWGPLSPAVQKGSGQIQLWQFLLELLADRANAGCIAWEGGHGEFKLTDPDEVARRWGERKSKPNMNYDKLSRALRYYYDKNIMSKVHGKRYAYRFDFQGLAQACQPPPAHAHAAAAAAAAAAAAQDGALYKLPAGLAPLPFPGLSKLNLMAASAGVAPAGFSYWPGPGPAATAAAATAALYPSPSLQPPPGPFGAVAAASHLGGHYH
A digest of the protocol:
as §1

The target of a further test is ETV5 (Homo sapiens, UniProt P41161 1-510). A digest of the protocol:
as §1

For a further test, the target named is ELF4 (Homo sapiens, UniProt Q99607 1-663). A digest of the protocol: as §1
The target of another test is T6, ELK4 (Homo sapiens, UniProt P28324-2 1-405).
T6 sequence: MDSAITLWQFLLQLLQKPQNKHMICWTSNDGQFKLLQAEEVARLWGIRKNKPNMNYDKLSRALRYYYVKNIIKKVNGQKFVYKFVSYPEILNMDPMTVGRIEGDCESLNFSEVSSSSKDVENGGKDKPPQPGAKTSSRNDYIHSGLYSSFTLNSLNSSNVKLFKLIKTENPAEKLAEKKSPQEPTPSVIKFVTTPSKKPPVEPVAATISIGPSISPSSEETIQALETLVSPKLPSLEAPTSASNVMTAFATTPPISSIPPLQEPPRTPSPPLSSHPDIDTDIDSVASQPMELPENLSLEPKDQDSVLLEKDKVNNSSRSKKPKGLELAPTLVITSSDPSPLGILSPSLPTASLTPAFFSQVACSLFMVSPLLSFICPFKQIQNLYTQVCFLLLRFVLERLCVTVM
The method, boiled down: as §1

The target in another test is T7, ETV2 (Homo sapiens, UniProt O00321 1-342).
T7 sequence: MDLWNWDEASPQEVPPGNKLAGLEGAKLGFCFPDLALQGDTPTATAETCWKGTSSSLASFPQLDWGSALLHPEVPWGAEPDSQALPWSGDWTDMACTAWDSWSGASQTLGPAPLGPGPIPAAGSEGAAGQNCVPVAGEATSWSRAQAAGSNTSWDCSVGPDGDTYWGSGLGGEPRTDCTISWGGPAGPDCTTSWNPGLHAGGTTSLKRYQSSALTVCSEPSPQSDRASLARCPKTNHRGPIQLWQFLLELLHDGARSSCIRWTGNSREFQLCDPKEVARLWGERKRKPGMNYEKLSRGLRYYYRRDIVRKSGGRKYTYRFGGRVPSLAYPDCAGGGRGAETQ
A digest of the protocol:
as §1

A further test has as its target ETV1 (Homo sapiens, UniProt P50549 1-477). A digest of the protocol: as §1
For the next test, the target named is T8, ERF (Homo sapiens, UniProt P50548 1-548).
T8 sequence: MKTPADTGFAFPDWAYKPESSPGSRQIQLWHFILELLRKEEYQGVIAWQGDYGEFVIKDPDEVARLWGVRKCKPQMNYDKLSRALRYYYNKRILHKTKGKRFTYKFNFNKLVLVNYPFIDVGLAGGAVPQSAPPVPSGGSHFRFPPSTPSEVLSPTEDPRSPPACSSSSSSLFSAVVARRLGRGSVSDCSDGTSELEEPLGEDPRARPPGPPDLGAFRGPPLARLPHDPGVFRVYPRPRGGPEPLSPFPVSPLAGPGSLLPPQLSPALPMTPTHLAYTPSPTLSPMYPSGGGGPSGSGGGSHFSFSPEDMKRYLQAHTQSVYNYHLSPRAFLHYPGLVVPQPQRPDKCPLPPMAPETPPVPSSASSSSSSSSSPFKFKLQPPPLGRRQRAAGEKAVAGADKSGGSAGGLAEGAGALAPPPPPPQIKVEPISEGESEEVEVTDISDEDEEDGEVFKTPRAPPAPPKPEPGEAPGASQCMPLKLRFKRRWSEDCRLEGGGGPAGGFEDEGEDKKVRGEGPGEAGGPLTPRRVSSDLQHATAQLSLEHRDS
The method, boiled down:
as §1

Another test has as its target T9, ETV3L (Homo sapiens, UniProt Q6ZN32 1-361).
T9 sequence: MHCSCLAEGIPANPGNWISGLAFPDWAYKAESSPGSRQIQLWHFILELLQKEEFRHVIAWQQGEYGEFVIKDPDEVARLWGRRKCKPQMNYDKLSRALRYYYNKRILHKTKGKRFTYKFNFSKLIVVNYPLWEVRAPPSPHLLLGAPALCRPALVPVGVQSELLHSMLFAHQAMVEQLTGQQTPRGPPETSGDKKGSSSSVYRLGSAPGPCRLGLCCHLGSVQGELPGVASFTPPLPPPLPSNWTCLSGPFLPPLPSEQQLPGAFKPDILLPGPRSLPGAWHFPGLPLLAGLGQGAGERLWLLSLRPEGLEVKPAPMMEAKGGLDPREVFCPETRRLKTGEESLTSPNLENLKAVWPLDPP
A digest of the protocol:
as §1

Another test concerns the target T10, ETS2 (Homo sapiens, UniProt P15036 1-469).
T10 sequence: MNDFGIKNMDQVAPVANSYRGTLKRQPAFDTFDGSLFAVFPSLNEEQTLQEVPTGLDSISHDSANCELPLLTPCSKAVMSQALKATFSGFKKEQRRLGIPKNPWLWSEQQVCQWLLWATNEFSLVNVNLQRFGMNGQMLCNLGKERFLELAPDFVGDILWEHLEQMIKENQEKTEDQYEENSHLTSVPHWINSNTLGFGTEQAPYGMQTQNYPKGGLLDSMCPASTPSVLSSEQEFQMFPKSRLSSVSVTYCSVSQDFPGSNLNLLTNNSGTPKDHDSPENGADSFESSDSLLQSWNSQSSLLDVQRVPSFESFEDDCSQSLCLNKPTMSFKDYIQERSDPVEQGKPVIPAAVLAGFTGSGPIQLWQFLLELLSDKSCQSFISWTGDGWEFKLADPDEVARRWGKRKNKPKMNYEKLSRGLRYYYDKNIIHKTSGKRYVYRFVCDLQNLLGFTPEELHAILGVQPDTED
A digest of the protocol: as §1

The target in a further test is T11, ETV7 (Homo sapiens, UniProt Q9Y603 1-341).
T11 sequence: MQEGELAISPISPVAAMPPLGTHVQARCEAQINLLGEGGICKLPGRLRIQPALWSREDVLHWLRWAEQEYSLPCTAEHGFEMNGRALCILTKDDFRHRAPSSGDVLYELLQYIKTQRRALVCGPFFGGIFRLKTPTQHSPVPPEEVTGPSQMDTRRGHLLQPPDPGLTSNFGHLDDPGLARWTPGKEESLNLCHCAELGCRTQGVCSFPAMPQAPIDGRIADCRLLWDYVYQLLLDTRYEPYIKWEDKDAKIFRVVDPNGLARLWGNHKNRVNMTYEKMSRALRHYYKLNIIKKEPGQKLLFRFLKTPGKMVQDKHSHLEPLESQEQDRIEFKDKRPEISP
A digest of the protocol: as §1

For another test, the target named is T12, ETV3 (Homo sapiens, UniProt P41162-2 1-143).
T12 sequence: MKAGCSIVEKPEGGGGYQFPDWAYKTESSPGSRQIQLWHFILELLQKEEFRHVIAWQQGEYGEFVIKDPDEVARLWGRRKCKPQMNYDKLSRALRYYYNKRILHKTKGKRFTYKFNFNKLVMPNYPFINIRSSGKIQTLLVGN
The method, boiled down:
as §1

In a further test the target is ETV6 (Homo sapiens, UniProt P41212 1-452). A digest of the protocol: as §1
Chain of ETV6 (P41212 whole entry): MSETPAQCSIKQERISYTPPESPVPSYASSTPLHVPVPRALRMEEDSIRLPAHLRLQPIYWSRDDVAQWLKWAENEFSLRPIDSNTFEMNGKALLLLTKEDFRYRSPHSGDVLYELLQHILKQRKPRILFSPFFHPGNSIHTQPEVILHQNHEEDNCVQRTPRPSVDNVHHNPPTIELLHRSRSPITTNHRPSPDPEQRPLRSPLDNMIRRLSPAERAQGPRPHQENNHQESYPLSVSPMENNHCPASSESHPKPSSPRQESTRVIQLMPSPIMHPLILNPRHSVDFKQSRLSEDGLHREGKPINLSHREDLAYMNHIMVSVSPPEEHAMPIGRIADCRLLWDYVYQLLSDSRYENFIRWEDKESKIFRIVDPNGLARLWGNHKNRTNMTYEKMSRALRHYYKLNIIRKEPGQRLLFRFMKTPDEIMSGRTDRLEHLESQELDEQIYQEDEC

Chain of ETV1 (P50549 whole entry): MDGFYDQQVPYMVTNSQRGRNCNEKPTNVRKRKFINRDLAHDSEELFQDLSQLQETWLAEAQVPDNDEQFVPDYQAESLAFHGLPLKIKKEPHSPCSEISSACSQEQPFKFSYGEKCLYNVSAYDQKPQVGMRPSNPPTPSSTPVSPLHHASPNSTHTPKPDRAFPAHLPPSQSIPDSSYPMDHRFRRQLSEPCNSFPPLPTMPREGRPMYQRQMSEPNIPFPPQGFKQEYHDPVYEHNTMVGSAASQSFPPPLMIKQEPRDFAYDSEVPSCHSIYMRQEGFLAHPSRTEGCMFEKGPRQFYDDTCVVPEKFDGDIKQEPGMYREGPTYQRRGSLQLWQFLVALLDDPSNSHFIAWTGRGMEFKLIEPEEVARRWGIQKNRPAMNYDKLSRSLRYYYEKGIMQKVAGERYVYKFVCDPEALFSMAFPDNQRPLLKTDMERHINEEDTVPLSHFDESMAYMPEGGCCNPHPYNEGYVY
Chain of ELF4 (Q99607 whole entry): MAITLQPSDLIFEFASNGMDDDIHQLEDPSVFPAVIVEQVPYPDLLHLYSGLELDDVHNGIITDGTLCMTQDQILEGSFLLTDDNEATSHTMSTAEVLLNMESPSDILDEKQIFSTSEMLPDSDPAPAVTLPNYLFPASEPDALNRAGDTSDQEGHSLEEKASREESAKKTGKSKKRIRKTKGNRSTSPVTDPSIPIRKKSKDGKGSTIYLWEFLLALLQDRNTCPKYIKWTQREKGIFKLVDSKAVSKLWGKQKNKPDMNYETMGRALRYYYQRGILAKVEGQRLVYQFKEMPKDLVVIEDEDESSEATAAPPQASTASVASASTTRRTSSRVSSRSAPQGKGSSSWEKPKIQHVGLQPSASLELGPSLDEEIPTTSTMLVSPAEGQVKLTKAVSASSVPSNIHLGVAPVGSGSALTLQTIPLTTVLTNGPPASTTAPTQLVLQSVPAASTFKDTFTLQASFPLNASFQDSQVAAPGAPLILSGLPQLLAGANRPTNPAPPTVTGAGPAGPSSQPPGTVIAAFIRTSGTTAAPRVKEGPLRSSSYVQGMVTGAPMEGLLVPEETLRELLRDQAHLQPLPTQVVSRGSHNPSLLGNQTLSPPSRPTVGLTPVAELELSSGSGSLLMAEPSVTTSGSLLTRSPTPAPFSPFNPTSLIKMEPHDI
Chain of ELF1 (P32519 whole entry): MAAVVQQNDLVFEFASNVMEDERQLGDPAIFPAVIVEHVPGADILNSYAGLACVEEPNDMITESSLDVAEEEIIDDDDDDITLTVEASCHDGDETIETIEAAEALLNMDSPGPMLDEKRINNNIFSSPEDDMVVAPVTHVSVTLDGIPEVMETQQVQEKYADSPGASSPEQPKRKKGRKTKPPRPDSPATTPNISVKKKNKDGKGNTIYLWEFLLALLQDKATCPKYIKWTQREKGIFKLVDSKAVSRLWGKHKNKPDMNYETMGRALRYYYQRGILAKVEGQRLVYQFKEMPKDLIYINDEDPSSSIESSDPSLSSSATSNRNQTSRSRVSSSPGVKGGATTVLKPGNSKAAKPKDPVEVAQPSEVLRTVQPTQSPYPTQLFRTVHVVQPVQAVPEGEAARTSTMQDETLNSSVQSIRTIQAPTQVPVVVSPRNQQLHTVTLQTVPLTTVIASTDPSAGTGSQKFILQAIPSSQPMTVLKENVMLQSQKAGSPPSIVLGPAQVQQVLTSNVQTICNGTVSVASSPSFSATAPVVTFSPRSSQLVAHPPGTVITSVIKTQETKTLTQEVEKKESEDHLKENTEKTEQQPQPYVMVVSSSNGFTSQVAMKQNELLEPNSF
Chain of ETV5 (P41161 whole entry): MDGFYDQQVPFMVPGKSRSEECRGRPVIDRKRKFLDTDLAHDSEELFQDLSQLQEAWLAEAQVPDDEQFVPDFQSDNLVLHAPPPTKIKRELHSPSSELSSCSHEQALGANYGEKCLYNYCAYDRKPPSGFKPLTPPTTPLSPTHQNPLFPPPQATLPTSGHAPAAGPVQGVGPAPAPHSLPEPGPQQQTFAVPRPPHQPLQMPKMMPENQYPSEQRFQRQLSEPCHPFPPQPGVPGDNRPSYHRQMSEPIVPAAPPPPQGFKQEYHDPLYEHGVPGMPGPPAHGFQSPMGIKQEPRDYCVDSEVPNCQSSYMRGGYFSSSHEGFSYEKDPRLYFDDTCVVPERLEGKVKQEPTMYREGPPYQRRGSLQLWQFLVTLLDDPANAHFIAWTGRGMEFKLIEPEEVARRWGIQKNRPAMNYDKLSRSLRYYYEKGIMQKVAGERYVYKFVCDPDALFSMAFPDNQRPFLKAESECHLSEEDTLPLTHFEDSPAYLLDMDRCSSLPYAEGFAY
Chain of SPIB (Q01892 whole entry): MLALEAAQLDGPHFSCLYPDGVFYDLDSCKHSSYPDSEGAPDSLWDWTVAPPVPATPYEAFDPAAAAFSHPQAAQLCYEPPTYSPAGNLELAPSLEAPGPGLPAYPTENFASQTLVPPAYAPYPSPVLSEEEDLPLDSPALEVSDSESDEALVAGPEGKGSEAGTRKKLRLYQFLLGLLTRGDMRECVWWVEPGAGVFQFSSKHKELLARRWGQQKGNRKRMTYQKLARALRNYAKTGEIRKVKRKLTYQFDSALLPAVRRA

GCGTCT: the binding signal was 1.05 fold enrichment (6-mer frequency, TF over GST control) in the test with ELK1; 1.02 fold enrichment (6-mer frequency, TF over GST control) with GABPA; 1.08 fold enrichment (6-mer frequency, TF over GST control) with ERG; 1.08 fold enrichment (6-mer frequency, TF over GST control) in the test with ELF1; 1.08 fold enrichment (6-mer frequency, TF over GST control) with EHF; 1.04 fold enrichment (6-mer frequency, TF over GST control) in the test with SPI1. The binding signal with SPIB is 1.19 fold enrichment (6-mer frequency, TF over GST control); with FEV it was 1.08 fold enrichment (6-mer frequency, TF over GST control); with ETV5 it was 1.04 fold enrichment (6-mer frequency, TF over GST control); with ELF4 it was 1.04 fold enrichment (6-mer frequency, TF over GST control); with ELK4, 1.11 fold enrichment (6-mer frequency, TF over GST control); with ETV2, 1.1 fold enrichment (6-mer frequency, TF over GST control). The binding signal with ETV1 is 1.18 fold enrichment (6-mer frequency, TF over GST control); in the test with ERF, 1.12 fold enrichment (6-mer frequency, TF over GST control); with ETV3L it was 1.1 fold enrichment (6-mer frequency, TF over GST control); with ETS2, 1.04 fold enrichment (6-mer frequency, TF over GST control); in the test with ETV7, 1.1 fold enrichment (6-mer frequency, TF over GST control); in the test with ETV3 it was 1.11 fold enrichment (6-mer frequency, TF over GST control). In addition, in the test with ETV6, the binding signal is 1.04 fold enrichment (6-mer frequency, TF over GST control).

The values above are taken from paper PMC7862700, “An all-to-all approach to the identification of sequence-specific readers for epigenetic DNA modifications on cytosine”.
